# How the values were obtained:
# Experiment in all cases: DAPPL (digital affinity profiling via proximity ligation, sequencing); 10 mM Tris-HCl pH 7.5, 50 mM NaCl, 1 mM DTT, 4% glycerol, room temperature, 30 min; GST-TFs on glutathione beads, 16-mer random dsDNA library, 0.1% formaldehyde crosslink after washing; high values mean tight binding
# [1] = target: T1, FEV (Homo sapiens, UniProt Q99581 1-238); settings: protein: recombinant; tags: N-terminal GST; dsDNA, one strand shown
# T1 sequence: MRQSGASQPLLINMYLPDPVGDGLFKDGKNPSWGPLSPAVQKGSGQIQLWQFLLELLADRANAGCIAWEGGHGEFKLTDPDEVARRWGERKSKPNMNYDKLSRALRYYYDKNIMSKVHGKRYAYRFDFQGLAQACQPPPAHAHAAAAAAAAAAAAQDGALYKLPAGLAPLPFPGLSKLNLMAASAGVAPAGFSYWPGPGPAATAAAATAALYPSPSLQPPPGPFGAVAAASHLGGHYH
# Method in brief: (§1)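 Each value of binding signal is a hexamer's read frequency for a factor divided by the same hexamer's frequency in the tag-only sample. Barcoded, bead-captured GST fusions of human transcription factors made in yeast were pooled with that sample and incubated with 200 nmole of a random double-stranded 16-mer DNA library in Tris/NaCl/DTT/glycerol buffer at room temperature for 30 min. Washing, 0.1% formaldehyde crosslinking, proximity ligation, PCR and Illumina NextSeq500 sequencing followed.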
# [2] = target: ETV5 (Homo sapiens, UniProt P41161 1-510); settings: protein: recombinant; tags: N-terminal GST; dsDNA, one strand shown
# Sequence of ETV5 (P41161 whole entry): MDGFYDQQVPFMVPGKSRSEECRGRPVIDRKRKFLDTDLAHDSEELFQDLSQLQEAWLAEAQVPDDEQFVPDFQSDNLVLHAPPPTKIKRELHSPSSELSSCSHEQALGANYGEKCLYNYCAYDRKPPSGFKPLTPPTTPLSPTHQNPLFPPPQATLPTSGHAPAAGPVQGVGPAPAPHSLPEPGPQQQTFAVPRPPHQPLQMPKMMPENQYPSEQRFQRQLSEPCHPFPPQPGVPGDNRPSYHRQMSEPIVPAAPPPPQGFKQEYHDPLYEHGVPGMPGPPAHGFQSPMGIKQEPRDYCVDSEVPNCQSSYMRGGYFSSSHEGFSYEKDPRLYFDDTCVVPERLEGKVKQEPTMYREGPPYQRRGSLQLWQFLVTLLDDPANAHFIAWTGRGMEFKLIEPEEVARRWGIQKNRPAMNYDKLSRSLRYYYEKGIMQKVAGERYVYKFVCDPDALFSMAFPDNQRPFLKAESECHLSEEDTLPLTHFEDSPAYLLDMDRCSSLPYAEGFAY
# Method in brief: as §1
# [3] = target: HSF1 (Homo sapiens, UniProt Q00613 1-529); settings: protein: recombinant; tags: N-terminal GST; chain copies: 3; dsDNA, one strand shown
# Sequence of HSF1 (Q00613 whole entry): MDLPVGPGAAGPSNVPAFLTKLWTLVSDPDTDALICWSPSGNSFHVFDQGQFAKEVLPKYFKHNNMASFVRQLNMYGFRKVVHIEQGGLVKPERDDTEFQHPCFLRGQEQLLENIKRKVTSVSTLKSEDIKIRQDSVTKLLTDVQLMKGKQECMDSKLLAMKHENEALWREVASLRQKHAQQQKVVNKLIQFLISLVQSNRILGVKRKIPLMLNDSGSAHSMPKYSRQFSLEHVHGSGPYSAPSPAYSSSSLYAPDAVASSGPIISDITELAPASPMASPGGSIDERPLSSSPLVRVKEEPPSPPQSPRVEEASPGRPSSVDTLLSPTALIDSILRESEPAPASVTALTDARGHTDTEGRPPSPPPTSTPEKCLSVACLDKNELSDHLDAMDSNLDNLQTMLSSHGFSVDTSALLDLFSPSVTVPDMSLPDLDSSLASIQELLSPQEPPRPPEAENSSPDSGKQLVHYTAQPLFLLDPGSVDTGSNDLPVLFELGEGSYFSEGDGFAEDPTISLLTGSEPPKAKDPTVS
# Method in brief: as §1
# [4] = target: T2, SPIC (Homo sapiens, UniProt Q8N5J4 1-248); settings: protein: recombinant; tags: N-terminal GST; dsDNA, one strand shown
# T2 sequence: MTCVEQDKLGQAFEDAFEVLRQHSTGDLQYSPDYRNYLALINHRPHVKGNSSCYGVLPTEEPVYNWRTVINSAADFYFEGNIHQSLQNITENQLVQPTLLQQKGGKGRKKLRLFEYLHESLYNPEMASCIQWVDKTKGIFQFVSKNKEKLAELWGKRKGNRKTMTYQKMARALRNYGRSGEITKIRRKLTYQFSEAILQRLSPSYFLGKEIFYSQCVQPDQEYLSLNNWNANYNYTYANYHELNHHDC
# Method in brief: as §1
# [5] = target: ELF4 (Homo sapiens, UniProt Q99607 1-663); settings: protein: recombinant; tags: N-terminal GST; dsDNA, one strand shown
# Sequence of ELF4 (Q99607 whole entry): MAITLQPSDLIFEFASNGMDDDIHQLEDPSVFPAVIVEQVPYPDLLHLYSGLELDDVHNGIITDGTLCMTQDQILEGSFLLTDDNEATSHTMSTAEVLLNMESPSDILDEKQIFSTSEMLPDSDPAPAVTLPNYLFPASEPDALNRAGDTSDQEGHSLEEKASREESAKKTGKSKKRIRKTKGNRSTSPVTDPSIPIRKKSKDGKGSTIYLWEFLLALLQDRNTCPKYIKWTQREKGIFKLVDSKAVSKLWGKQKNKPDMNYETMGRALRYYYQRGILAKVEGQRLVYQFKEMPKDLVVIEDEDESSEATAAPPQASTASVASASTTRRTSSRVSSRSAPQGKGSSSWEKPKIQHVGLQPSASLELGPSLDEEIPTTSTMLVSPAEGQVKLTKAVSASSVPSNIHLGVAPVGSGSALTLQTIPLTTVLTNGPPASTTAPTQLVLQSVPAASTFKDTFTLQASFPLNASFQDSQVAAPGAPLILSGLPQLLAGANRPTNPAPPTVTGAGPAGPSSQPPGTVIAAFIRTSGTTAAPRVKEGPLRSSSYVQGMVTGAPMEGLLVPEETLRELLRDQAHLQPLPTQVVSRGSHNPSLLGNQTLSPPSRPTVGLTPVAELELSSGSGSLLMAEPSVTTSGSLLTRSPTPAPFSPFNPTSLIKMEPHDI
# Method in brief: as §1
# [6] = target: T3, ELK4 (Homo sapiens, UniProt P28324-2 1-405); settings: protein: recombinant; tags: N-terminal GST; dsDNA, one strand shown
# T3 sequence: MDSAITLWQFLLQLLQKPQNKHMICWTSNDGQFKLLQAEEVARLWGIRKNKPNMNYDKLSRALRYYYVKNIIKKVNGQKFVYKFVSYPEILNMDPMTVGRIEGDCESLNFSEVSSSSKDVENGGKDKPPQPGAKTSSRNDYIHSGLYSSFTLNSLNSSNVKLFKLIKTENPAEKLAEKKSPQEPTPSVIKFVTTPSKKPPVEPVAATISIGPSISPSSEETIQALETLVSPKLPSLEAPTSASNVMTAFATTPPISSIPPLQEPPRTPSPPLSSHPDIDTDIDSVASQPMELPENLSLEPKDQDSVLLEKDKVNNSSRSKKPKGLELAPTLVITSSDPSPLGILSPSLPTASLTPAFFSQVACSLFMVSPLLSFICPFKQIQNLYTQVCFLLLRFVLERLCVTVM
# Method in brief: as §1
# [7] = target: T4, ETV2 (Homo sapiens, UniProt O00321 1-342); settings: protein: recombinant; tags: N-terminal GST; dsDNA, one strand shown
# T4 sequence: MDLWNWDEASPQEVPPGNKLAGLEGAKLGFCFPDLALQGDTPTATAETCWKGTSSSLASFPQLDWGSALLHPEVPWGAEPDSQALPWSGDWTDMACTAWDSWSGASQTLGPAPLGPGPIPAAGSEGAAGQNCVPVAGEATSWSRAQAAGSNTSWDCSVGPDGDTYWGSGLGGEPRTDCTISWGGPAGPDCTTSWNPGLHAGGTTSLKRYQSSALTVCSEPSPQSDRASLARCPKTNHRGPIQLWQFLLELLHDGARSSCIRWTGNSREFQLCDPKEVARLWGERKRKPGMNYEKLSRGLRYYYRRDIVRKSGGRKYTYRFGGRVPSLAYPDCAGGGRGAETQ
# Method in brief: as §1
# [8] = target: T5, ELF3 (Homo sapiens, UniProt P78545 1-371); settings: protein: recombinant; tags: N-terminal GST; dsDNA, one strand shown
# T5 sequence: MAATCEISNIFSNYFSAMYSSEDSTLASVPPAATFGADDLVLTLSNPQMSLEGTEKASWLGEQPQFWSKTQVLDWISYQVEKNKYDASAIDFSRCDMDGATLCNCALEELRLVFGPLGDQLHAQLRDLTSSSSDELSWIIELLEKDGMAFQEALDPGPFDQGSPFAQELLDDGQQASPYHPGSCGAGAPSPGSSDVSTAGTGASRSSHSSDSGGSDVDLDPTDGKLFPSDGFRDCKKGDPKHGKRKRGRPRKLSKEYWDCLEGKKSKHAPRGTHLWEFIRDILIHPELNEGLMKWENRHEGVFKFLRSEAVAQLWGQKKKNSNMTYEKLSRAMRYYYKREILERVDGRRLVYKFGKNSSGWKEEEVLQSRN
# Method in brief: as §1
# [9] = target: CRX (Homo sapiens, UniProt O43186 1-299); settings: protein: recombinant; tags: N-terminal GST; dsDNA, one strand shown
# Sequence of CRX (O43186 whole entry): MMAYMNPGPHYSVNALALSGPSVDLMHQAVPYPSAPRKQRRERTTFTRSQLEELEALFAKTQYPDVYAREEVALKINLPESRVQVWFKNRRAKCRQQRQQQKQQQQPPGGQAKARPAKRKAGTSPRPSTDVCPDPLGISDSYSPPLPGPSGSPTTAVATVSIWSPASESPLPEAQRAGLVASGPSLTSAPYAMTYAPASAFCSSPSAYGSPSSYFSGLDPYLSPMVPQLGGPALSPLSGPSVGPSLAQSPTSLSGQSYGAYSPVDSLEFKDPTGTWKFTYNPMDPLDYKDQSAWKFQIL
# Method in brief: as §1
# [10] = target: ETV1 (Homo sapiens, UniProt P50549 1-477); settings: protein: recombinant; tags: N-terminal GST; dsDNA, one strand shown
# Sequence of ETV1 (P50549 whole entry): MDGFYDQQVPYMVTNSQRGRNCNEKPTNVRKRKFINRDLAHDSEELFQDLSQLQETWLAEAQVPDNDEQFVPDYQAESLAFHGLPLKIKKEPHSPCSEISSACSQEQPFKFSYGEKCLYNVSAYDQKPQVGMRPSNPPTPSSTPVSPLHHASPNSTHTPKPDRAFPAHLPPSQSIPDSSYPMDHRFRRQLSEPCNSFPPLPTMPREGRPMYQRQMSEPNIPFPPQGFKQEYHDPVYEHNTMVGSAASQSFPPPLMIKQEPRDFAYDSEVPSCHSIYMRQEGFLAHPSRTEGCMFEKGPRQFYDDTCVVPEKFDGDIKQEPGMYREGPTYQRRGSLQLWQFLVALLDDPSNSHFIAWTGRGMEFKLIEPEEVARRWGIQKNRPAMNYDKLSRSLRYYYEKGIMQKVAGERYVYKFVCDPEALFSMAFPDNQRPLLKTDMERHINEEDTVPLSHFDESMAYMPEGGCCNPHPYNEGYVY
# Method in brief: as §1
# [11] = target: T6, ERF (Homo sapiens, UniProt P50548 1-548); settings: protein: recombinant; tags: N-terminal GST; dsDNA, one strand shown
# T6 sequence: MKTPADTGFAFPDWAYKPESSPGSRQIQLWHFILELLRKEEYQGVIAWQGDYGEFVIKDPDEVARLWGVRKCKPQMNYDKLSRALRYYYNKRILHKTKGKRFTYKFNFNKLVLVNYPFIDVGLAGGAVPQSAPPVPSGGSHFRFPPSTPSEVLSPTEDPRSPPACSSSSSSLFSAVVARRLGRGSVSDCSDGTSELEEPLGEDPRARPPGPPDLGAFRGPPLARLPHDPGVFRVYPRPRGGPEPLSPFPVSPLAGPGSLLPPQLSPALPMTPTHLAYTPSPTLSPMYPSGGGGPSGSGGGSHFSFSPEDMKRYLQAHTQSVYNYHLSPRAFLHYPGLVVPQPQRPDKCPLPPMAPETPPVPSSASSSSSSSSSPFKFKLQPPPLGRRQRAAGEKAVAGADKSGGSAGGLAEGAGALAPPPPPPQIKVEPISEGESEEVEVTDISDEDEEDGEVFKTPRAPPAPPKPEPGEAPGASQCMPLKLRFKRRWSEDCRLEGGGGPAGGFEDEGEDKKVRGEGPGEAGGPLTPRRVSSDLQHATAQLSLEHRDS
# Method in brief: as §1
# [12] = target: T7, ETV3L (Homo sapiens, UniProt Q6ZN32 1-361); settings: protein: recombinant; tags: N-terminal GST; dsDNA, one strand shown
# T7 sequence: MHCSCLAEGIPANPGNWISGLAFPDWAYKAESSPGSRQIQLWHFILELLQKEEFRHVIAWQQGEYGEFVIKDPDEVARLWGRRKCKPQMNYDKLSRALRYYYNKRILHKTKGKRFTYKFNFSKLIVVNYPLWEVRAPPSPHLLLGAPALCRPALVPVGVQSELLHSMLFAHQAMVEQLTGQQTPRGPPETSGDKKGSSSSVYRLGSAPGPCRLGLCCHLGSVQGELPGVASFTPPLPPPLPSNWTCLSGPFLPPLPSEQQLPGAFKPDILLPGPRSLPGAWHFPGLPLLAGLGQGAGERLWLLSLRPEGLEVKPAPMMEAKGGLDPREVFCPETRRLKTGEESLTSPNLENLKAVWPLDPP
# Method in brief: as §1
# [13] = target: T8, ETS2 (Homo sapiens, UniProt P15036 1-469); settings: protein: recombinant; tags: N-terminal GST; dsDNA, one strand shown
# T8 sequence: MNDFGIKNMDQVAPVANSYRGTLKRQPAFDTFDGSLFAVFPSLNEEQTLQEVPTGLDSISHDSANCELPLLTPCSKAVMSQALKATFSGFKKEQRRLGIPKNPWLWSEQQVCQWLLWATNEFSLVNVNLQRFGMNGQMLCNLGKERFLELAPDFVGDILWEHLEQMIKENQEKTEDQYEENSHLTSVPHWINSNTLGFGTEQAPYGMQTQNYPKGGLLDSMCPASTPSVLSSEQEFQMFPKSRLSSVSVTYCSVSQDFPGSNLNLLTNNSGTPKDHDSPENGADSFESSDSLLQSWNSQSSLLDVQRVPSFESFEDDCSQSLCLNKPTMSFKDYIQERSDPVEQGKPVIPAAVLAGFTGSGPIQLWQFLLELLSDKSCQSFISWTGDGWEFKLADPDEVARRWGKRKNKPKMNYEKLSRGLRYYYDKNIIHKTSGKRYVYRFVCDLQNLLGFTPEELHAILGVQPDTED
# Method in brief: as §1
# [14] = target: T9, SPDEF (Homo sapiens, UniProt O95238 1-335); settings: protein: recombinant; tags: N-terminal GST; dsDNA, one strand shown
# T9 sequence: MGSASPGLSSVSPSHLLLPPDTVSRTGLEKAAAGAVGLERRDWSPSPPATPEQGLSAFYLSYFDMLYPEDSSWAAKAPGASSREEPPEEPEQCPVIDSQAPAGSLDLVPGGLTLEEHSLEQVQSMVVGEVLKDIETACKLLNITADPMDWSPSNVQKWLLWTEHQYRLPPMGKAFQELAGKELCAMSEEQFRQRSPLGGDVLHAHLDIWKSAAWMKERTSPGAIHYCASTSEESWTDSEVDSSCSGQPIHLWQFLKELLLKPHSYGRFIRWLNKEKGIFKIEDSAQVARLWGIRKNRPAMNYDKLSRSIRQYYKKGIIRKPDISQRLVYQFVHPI
# Method in brief: as §1
# [15] = target: T10, ETV7 (Homo sapiens, UniProt Q9Y603 1-341); settings: protein: recombinant; tags: N-terminal GST; dsDNA, one strand shown
# T10 sequence: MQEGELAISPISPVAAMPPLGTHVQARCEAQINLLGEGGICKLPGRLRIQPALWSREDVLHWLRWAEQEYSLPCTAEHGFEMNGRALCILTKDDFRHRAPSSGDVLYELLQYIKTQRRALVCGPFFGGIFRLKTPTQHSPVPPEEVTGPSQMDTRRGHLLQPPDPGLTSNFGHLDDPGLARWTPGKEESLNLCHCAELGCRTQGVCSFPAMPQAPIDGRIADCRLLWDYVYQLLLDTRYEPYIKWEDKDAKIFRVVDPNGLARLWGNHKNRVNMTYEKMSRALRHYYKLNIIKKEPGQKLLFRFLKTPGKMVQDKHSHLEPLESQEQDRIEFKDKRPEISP
# Method in brief: as §1
# [16] = target: T11, ELF5 (Homo sapiens, UniProt Q9UKW6-2 1-255); settings: protein: recombinant; tags: N-terminal GST; dsDNA, one strand shown
# T11 sequence: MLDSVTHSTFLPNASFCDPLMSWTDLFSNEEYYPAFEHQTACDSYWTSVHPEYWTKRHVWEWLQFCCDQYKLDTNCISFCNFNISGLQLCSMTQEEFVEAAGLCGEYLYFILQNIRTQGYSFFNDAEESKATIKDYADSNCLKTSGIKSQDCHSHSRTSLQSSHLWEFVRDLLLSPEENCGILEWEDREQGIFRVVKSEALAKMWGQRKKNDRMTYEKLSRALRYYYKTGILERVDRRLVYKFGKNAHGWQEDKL
# Method in brief: as §1
# [17] = target: T12, ETV3 (Homo sapiens, UniProt P41162-2 1-143); settings: protein: recombinant; tags: N-terminal GST; dsDNA, one strand shown
# T12 sequence: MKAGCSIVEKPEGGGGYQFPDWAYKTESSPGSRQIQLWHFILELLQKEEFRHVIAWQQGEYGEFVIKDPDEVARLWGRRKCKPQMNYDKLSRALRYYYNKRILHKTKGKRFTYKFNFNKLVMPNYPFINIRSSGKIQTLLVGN
# Method in brief: as §1
# [18] = target: ETV6 (Homo sapiens, UniProt P41212 1-452); settings: protein: recombinant; tags: N-terminal GST; dsDNA, one strand shown
# Sequence of ETV6 (P41212 whole entry): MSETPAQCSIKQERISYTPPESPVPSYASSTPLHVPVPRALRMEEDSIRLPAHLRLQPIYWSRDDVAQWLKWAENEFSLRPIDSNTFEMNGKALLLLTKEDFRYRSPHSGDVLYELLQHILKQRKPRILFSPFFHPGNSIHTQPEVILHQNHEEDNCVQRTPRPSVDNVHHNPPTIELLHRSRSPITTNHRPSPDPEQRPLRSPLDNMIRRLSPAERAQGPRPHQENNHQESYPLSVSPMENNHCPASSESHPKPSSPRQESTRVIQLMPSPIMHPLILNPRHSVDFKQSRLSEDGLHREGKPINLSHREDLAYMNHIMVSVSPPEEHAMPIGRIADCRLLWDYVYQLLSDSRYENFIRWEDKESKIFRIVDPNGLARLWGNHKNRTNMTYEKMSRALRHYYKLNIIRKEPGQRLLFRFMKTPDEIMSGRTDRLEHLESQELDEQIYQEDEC
# Method in brief: as §1
sequence,measurement,setting,value
ATGATG,binding signal,[1],"1.27 fold enrichment (6-mer frequency, TF over GST control)"
same,binding signal,[2],"1.33 fold enrichment (6-mer frequency, TF over GST control)"
same,binding signal,[3],"1.24 fold enrichment (6-mer frequency, TF over GST control)"
same,binding signal,[4],"1.35 fold enrichment (6-mer frequency, TF over GST control)"
same,binding signal,[5],"1.37 fold enrichment (6-mer frequency, TF over GST control)"
same,binding signal,[6],"1.38 fold enrichment (6-mer frequency, TF over GST control)"
same,binding signal,[7],"1.47 fold enrichment (6-mer frequency, TF over GST control)"
same,binding signal,[8],"1.38 fold enrichment (6-mer frequency, TF over GST control)"
same,binding signal,[9],"1.21 fold enrichment (6-mer frequency, TF over GST control)"
same,binding signal,[10],"1.24 fold enrichment (6-mer frequency, TF over GST control)"
same,binding signal,[11],"1.27 fold enrichment (6-mer frequency, TF over GST control)"
same,binding signal,[12],"1.41 fold enrichment (6-mer frequency, TF over GST control)"
same,binding signal,[13],"1.27 fold enrichment (6-mer frequency, TF over GST control)"
same,binding signal,[14],"1.22 fold enrichment (6-mer frequency, TF over GST control)"
same,binding signal,[15],"1.43 fold enrichment (6-mer frequency, TF over GST control)"
same,binding signal,[16],"1.25 fold enrichment (6-mer frequency, TF over GST control)"
same,binding signal,[17],"1.43 fold enrichment (6-mer frequency, TF over GST control)"
same,binding signal,[18],"1.38 fold enrichment (6-mer frequency, TF over GST control)"

# — publication PMC7862700, “An all-to-all approach to the identification of sequence-specific readers for epigenetic DNA modifications on cytosine”
